D1 agonist – human D1 receptor agonism. P21728. HEK293 T-REx D1 cells, calcium flux, agonist mode. activation, % at 2 µM. 360,000 tested, 1% active; further: 0% is about no effect
Target sequence (P21728 whole entry, looked up): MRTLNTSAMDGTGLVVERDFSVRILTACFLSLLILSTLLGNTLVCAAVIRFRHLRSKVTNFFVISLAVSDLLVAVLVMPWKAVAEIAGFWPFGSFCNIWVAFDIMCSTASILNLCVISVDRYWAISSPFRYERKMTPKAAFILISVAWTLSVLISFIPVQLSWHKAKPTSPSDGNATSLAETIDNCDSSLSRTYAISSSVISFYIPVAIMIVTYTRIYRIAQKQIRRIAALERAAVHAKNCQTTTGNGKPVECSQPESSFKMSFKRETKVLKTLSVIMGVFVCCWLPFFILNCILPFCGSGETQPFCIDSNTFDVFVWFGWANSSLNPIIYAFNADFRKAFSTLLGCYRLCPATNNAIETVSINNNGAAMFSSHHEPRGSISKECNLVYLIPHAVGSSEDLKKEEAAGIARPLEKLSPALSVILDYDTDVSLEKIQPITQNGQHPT
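Inducible HEK293 T-REx D1 cells, force-coupled to calcium signalling, were plated at 4000 cells/well with tetracycline and held overnight at 30 C. After no-wash calcium dye loading, compound-evoked calcium rise over 180 s flagged agonists.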
D1 antag – antagonists of human D1 dopamine receptor; P21728; HEK293 TREx D1 cells, calcium flux, dopamine EC80; hits give low values; activity change, negative = inhibition, % at 10 µM; 360,000 tested, 3.2% active; in the data active means activity change below about -30%; further: on the % scale 0 is the no-effect control and ±100 the full control effect
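HEK293 T-REx cells expressing inducible, force-coupled D1 receptor; no-wash Ca dye, 30–90 min RT. Cmpd → 180 s read at 1 Hz → EC80 DA → 180 s read.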
TRHR ag – agonists of human TRH receptor; P34981; TRHR cells, calcium flux fluo-8, FDSS agonist mode; activation, % at 2 µM; 360,000 tested, 0.18% active; AID 493084; further: 0% is about no effect
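In this calcium-flux screen, cells bearing human TRHR are dye-loaded with fluo-8, baselined for 10 cycles, then exposed to library compounds; positive kinetic calcium responses during the agonist phase mark hits, with TRH as control.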
TRHR PAM – allosteric enhancers of human TRH receptor; P34981; TRHR cells, fluo-8 calcium fluorescence, EC20 TRH enhancement; enhancement, % at 2 µM; 360,000 tested, 0.66% active; in the data active means enhancement above about 30%; further: 0% is about no effect
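Enhancer read-out: after compound pinning and an initial kinetic agonist-mode read, an EC20 of TRH (10 nM final) was injected and fluo-8 calcium signal (Ex 480/Em 530) followed at 1 s/cycle for 100 cycles in TRHR-expressing cells.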
D1 potentiator – human D1 dopamine receptor positive modulation. HEK293 TREx D1 cells, calcium flux, dopamine EC20 potentiation. potentiation, % at 10 µM. 360,000 tested, 0.036% active. P21728; in the data active means potentiation above about 30%; further: 0% is about no effect
The depositor's hits bear a star; . = no result given; ! = not active in a repeat. Sampled rows, rich in hits. Any-hit rate of the full collection: about 4.7%. Unless noted, no stated cut-off is given here; in the data, active means activation above about 30%; inactive means the rest.

SMILES	D1 agonist	D1 antag	TRHR ag	TRHR PAM	D1 potentiator
O=C(COc1cc2oc(=O)c3c(c2cc1Cl)CCC3)NCc1ccncc1	1	-5	0	36*	8
Cc1ccc(OCCCCn2cnc3ccccc32)cc1	12	-37*	0	11	-3
CCOc1ccc(-c2nonc2NC(=O)c2ccc(C)cc2)cc1OCC	2	10	-1	1	0
CCN(CC)C(=O)c1sc2c(c1C)c(=O)n(-c1ccccc1)c(=O)n2Cc1c(C)cc(C)cc1C	0	4	0	-2	-3
O=C(CN1CCN(S(=O)(=O)c2ccccc2)CC1)Nc1ccc2c(c1)OCO2	0	-32*	0	-6	-7
CCOc1ccc(OCC)c(NC(=O)C2CCN(S(=O)(=O)c3ccc4c(c3)CC(C)N4C(C)=O)CC2)c1 (stereo not given)	1	-35*!	1	-10	6
NC(=O)c1ccc(Oc2ccc(Cl)cc2)c([N+](=O)[O-])c1	1	-11	0	2	3
Cc1ccc(NC(=O)C(c2ccccc2)C2CCCC2)cc1 (stereo not given)	7	-34*	2	-6	-10
CCn1c(/C=C/c2ccccc2[N+](=O)[O-])nc2ccccc2c1=O	5	5	-1	40*	5
COc1ccccc1NC(=O)Cc1ccc(-c2ccccc2)cc1	6	-39*	1	-2	-6
CCc1cc2cccc(C)c2nc1SCC(=O)Nc1cc(C)on1	7	0	0	40*	-4
CCCOc1ccccc1N/C(=N/c1nc(C)cc(C)n1)NC(=O)Nc1ccc(Cl)cc1	3	-50*	0	-10	-12
CCS(=O)(=O)c1ncc(Cl)c(C(=O)N2CCN(c3cccc(Cl)c3)CC2)n1	5	-31*	2	-14	-4
CSc1nc(-c2ccccc2)nc(C(C)C)n1	-1	.	0	-3	1
CC(=O)Nc1ccc(S(=O)(=O)NNC(=O)c2cccc([N+](=O)[O-])c2)cc1	1	1	-2	4	-2
COc1ccc(CC(C)Nc2cccc(SC)c2)cc1 (stereo not given)	2	-1	1	-3	4
COC(=O)c1cc(CNC(=O)c2ccc(S(=O)(=O)N(C)c3ccccc3)cc2)ccc1OC	1	-68*	0	-20	-21
COC(=O)c1sc2cc([N+](=O)[O-])cc(SCC(C)C)c2c1N	91*	-4	28	-3	9
O=S(=O)(c1ccc2c(c1)OCCO2)N1CCN(S(=O)(=O)c2ccccc2F)CC1	3	-7	1	7	18
CCOc1ccc2c(c1)C(=NNC(=O)c1ccncc1)c1cc(OCC)ccc1-2	0	6	0	35*	3
CCCCN(CC)CCCNC(=O)c1cn(CC)c2ccc(S(=O)(=O)N3CCOCC3)cc2c1=O	1	-5	1	-3	0
COc1ccc(CCn2c(C)nc3c(c(=O)c4ccccc4n3C)c2=O)cc1	3	7	-1	2	2
O=c1ccc2cc(O)c(O)cc2o1	2	-41*	0	-1	-4
Cc1ccccc1Nc1ncnc2c1c(-c1ccccc1)cn2-c1ccc(F)cc1	-3	-34*	0	3	-3
O=C(COc1ccccc1[N+](=O)[O-])N(C1CCCCC1)C1CCS(=O)(=O)C1 (stereo not given)	3	15	1	-4	-4
SMILES	D1 agonist	D1 antag	TRHR ag	TRHR PAM	D1 potentiator
Cc1ccc(OCC(=O)Nc2ccc3nc(SCC(=O)N4CCc5ccccc54)sc3c2)cc1	0	-35*	-1	5	4
O=C(CSc1nc2c([nH]c3ccccc32)c(=O)n1-c1ccccc1)Nc1ccc2c(c1)OCO2	0	1	0	-3	-2
Cc1ccc(S(=O)(=O)c2nnn3c2nc(Nc2ccc(C(C)C)cc2)c2sccc23)cc1C	4	-15	1	-8	0
O=c1cc(C(F)(F)F)nc(SC/C=C/c2ccccc2)[nH]1	8	-3	0	-1	-8
O=C(CN1C(=O)NC2(CCCC2)C1=O)Nc1cc(Cl)ccc1N1CCCCC1	42*	2	1	-1	0
Cc1ccc(Cl)c(NC(=O)CSc2n[nH]c(=O)n2C2CC2)c1Cl	0	-16	1	-1	-10
Cc1ccc([N+](=O)[O-])cc1-c1ccc(/C=C(\C#N)c2[nH]nc(N)c2C#N)o1	0	-7	0	-5	-4
Cc1cccc(NC(=O)C2Cc3ccccc3O/C2=N\O)c1 (stereo not given)	0	1	1	-5	4
CCCCCCCCCC(=O)N1c2ccccc2NC(=O)C1CC(=O)Nc1ccc(C(=O)O)cc1 (stereo not given)	39*	14	0	-5	-5
COCCCN(C(=O)c1ccco1)c1nc(-c2cc(OC)ccc2OC)cs1	6	-41*	0	-1	5
Cn1c2ccsc2c2cnn(Cc3ccccc3F)c(=O)c21	1	-29	-2	-3	-3
O=C(Nc1ccc(O)cc1)/C(=C\C=C\c1ccccc1)NC(=O)c1ccccc1	2	-32*	0	2	4
CC(C)CNc1nc(Oc2ccc(=O)n(C)n2)nc(N2CCOCC2)n1	3	-43*	-1	-6	-12
CC(C)Nc1nc(Oc2cccc(Cl)c2Cl)cc(C(F)(F)F)n1	14	-32*	3	-14	-8
O=C(c1ccc(COc2ccc(Cl)cc2)cc1)N1CCCCC1	8	9	-2	-1	.
O=C(CNC(=O)c1cccc([N+](=O)[O-])c1)NC1CCCc2ccccc21 (stereo not given)	2	29	0	-1	-3
COc1ccc(C2=C/C(=C/c3cccnc3)C(=O)O2)cc1OC	60*	-21	45*	2	-12
Cc1ccc(COc2ccc(CNCCCN3CCCCCC3=O)cc2)cc1	17	-20	0	4	-1
CC(C(=O)NCc1ccccc1)N1Cc2ccccc2C1=O (stereo not given)	-2	10	0	11	3
Cc1noc(NS(=O)(=O)c2ccc(NC(=O)C(Cl)(Cl)Cl)cc2)c1C	8	6	0	-2	-1
Cc1ccc(/C=N\NC(=O)Cn2nnc3ccccc32)o1	2	16	0	33*	-2
CC(C)c1ccc(CNc2c([N+](=O)[O-])c(=O)oc3ccccc23)cc1	27	-34*	-1	-3	-3
OC(CN1CCC(Cc2ccccc2)CC1)C(F)(F)F (stereo not given)	3	1	1	-3	-8
Cn1c(Sc2ccc(Br)cc2)c(C=O)c2ccccc21	4	-63*	0	17	-8

From PubChem BioAssay
